The whole screen tested about 69,000 compounds, of which about 8,600 (12%) showed an effect of 50% or more. This excerpt belongs to a sample that is enriched for strong results.
Tested on: Plasmodium berghei
Assay: Screen against P. berghei liver stage (PbLuc), transformed with Luciferase, at 10uM
Assay type: functional, HepG2
Conditions: tested at 10 uM

SMILES | INHIBITION
Cc1cnn(CC2CN(Cc3csc(C(C)C)n3)CCO2)c1 (centres undefined) | 9.64%
Cc1cnc(N2CCC3(CC2)CC3CN(C)Cc2cccnc2)nc1 (centres undefined) | 71.6%
Cc1cc(C(=O)N(CC(C)C)CC(O)c2ccc(F)cc2)[nH]n1 (centres undefined) | -36.4%
O=C1CCCC2=Nc3nonc3NC(c3ccccc3Cl)C12 (centres undefined) | 12.3%
Cc1ccc(NC2CCN(C(=O)c3c(C)oc(C)c3C)CC2)nn1 | 9.365%
CCc1cc(NC(C)(C)C)nc(N2CCOCC2)n1 | -3.12%
CCC(=O)NCCc1cc(N2CCN(C(C)=O)CC2)nc(C2CC2)n1 | 51.2%
CCNc1cc2c(nn1)CCN(C(=O)c1cc(C)n(C3CC3)c1C)C2 | 35.9%
CC(C)=CCN1CCN(C(=O)c2cc(C(C)C)on2)[C@H]2CS(=O)(=O)C[C@H]21 | 17.7%
CCCS(=O)(=O)N1CCN(c2cc(-n3cnc(C)c3C)ncn2)CC1 | 27.2%
CNC1CCC2(CC1)CNC(=O)c1cc(C)ccc1O2 (centres undefined) | -16.5%
COCCN(Cc1ccoc1)C(=O)c1c(F)cccc1F | -6.42%
CN(CCc1ccccn1)C(=O)Nc1cccnc1-n1cccn1 | -19.2%
COC(=O)c1sccc1NC(=O)C1CCCN1C(=O)c1ccco1 (centres undefined) | -62.2%
COCCCN1CCN([C@@H]2c3ccccc3C3(CCNCC3)[C@H]2O)CC1 | 58.1%
COc1ncnc2c1CCN(C(=O)Cc1cccc(F)c1)CC2 | 52.6%
CC(=O)c1ccc(C(=O)N2C[C@H]3CC[C@@H](C2)N(CC2CCC2)C3)s1 | -92.2%
CNC(=O)c1cccc(CCNc2ccc(C#N)cn2)c1 | -11%
COc1ccc(CN(Cc2ccsc2)CC2CCCO2)cn1 (centres undefined) | 61.6%
Cc1ccc(OCC(O)CN2CCC(Cn3cccn3)CC2)cc1 (centres undefined) | 28.5%
CC(=O)N1N=C(c2cccs2)OC1C(=O)Nc1ccc(C(C)C)cc1 (centres undefined) | 6.55%
COc1cc(N2C[C@H]3CN(CCN4CCCC4)C(=O)[C@H]3C2)ncn1 | 17.2%
CC1CCCN(C(=O)c2ccn(COc3ccccc3)n2)C1 (centres undefined) | 27.5%
CNC(=O)NC(C)c1c(F)cccc1Cl (centres undefined) | 50.8%
CCc1c(C(=O)N2CC(C)OC(C)(C)C2)cnn1-c1ccccn1 (centres undefined) | 2.97%
COCC1CC2(CCN(c3ccccn3)CC2)CN1C(C)C (centres undefined) | 64.7%
Cc1nc(C)c(CN2CCOC[C@H](Oc3ccc(S(C)(=O)=O)cc3)C2)s1 | 26.4%

SMILES | INHIBITION
Cc1ccncc1NC(=O)C1CSc2ncc(C)c(=O)n2C1 (centres undefined) | 43.8%
CC(=O)NCC(=O)N1Cc2nccn2CC(CN2CCCC2)C1 (centres undefined) | 28.4%
COc1cc2cc(C)c(SCCN3CCCC3)nc2cc1OC | 33.2%
CN1CCN(CC2CN(CC3CC3)Cc3nccn3C2)CC1 (centres undefined) | 19.4%
Cn1ccnc1CC1CCCN(C(=O)NCCOc2cccnc2)C1 (centres undefined) | 44.5%
O=C(CCn1cccc1)N1CCc2[nH]nc(COc3ccccc3)c2C1 | 34.7%
CC(O)CN(C)S(=O)(=O)c1ccc(C#N)cc1F (centres undefined) | 64.6%
CCC(CNC(=O)c1cc(OC)ccc1Br)N1CCc2ccccc2C1 (centres undefined) | 33.5%
CCc1cc(O)n2nc(C3CCN(C(=O)c4ccncc4)CC3)cc2n1 | 32.85%
COc1cccc(Nc2nc(C3CCNCC3)c3ccccn23)c1 | 9.6%
NC(=O)CN1CCCC(c2nccnc2Oc2cccc(F)c2)C1 (centres undefined) | -39.4%
Cc1ccc(C(O)CNC(=O)NCc2csc(C)n2)cc1 (centres undefined) | -34%
CN(CC(=O)N1CCC(COc2ccccc2)CC1)c1cnccn1 | -16.295%
Cc1noc(C)c1CN(Cc1cccnc1)C1CN2CCC1CC2 (centres undefined) | 10.3%
Cc1ccc(N2CCC3(CCCN(C(=O)c4cnccn4)C3)C2)nn1 (centres undefined) | 18.5%
Cn1nnc2c1C(COCc1cccnc1)CN(Cc1ccoc1)C2 (centres undefined) | 29.4%
CC(C)C1CCCN1CC(=O)NCc1ccc(OCC(N)=O)cc1 (centres undefined) | 12.8%
CN(C)c1ncc(CNC(=O)Nc2ccccc2C(F)(F)F)n1C | 36.9%
CCn1cc(CN(C)C(=O)c2cc(C(F)(F)F)n(C)n2)cn1 | -6.42%
CNc1nc(CNC(=O)Nc2ccc(OC(C)C)cc2F)cs1 | 72.3%
O=C([C@H]1C[C@H]2[C@H](CCN2Cc2cccs2)O1)N1CCOCC1 | 24.8%
CNC(=O)C1CN(Cc2cc(C)on2)CCN(C(C)=O)C1 (centres undefined) | -21.6%
CCCc1ncc(CNC2(c3ccc(Cl)cc3)CC2)cn1 | 44.8%
Cc1cccc(CN2C(=O)CC[C@@H]3[C@H]2CCN3C(=O)c2ccsc2)n1 | 14.8%
CCn1cc(CN(C)S(=O)(=O)c2ccccc2)cn1 | 35.8%
Cc1ccc(N2CCCN(C(=O)c3cccc4c3ccn4C)CC2)nn1 | 38.5%
CCc1ccc(C2CC(=O)Nc3n[nH]cc32)o1 (centres undefined) | 26.9%
